Structures are written as SMILES. In all, about 220,000 compounds went through this assay and about 2,000 (0.91%) were called active. Roughly 2% stayed inconclusive and do not appear here. Only a sample is shown. Measured potencies and affinities stand elsewhere. Unmarked numbers belong to inactive results. Cut-off read from the data, not from the text of the source: inconclusive = inhibition above about 80% without an active follow-up result; inactive = below that; test concentration not stated here.

The values below come from PubChem BioAssay AID1626 (SRMLSC, 2009).

A short description of this experiment: M. tuberculosis H37Rv growth inhibitors, H37Rv strain (AID 1626).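 Note: bacteria incubated seven days before Alamar blue readout; 0% = bacteria only wells and 100% = bacteria with antibiotic wells.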 Particulars: active compounds read high, concentration not given here.
For the compound `COCCCNC(=O)c1ccc(N2CCOCC2)c(NS(=O)(=O)c2ccc(OC)cc2)c1`, the inhibition is -10.8%. The result for `Cc1ccc(SC[C@H](c2ccccc2)N2CCN(CCc3ccccc3)CCC2=O)cc1` reads 0.98%; that for `COC(=O)C(C(=O)OC)c1ccc(N)cc1`, 79.1%; that for `N/C(=N/OC(=O)c1ccccc1Cl)c1nonc1N`, -5.25%. Take `N=C(N)CCCOc1ccccc1-c1ccccc1`: the inhibition is 4.47%. As to `O=C(CN1C(=O)c2ccccc2C1=O)Nc1ccc(N2CCOCC2)cc1`, the inhibition is 1.44%. On to `O=C(NCCN1CCOCC1)c1ccc2c(c1)N(Cc1cccc(F)c1)C(=O)c1ccccc1S2`, for which the inhibition was 2.5%.

Regarding `Cc1cc(Cl)n2c(nc3ccccc32)c1C#N`, the inhibition was -11.2%.

`Cc1cc(Nc2c(C)n(C)n(-c3ccccc3)c2=O)n2c(nc3cc(F)c(F)cc32)c1C#N`: the inhibition was -5.9%. The result for `COC(=O)c1[nH]c2ccc(Br)cc2c1NC(=O)C(C)N1CCN(C2CCCCC2)CC1` (stereo not drawn) reads -3.42%.

For `CC1CCc2nc3ccccc3c(C(=O)OCC(=O)NC3CCS(=O)(=O)C3)c2C1` (stereo not drawn), the inhibition was -5%.

In the case of `CN(C(=O)COC(=O)c1c2c(nc3ccccc13)/C(=C/c1cccc([N+](=O)[O-])c1)CCC2)C1CCS(=O)(=O)C1` (stereo not drawn), the inhibition was 78.5%.

As to `Cc1nn(C)c(C(=O)Nc2ccn(Cc3ccccc3F)n2)c1[N+](=O)[O-]`, the inhibition is -2.14%. As to `O=[N+]([O-])c1ccc(NCCCO)c(S(=O)(=O)N2CCOCC2)c1`, the inhibition is -3.72%. With `COc1ccc2c(c1)sc(=N)n2CC(=O)Nc1cc(C)cc(C)c1` the figure was 3.49%.

As to `COc1ccc2c(c1)c1ccccc1n2C`, the inhibition was -6.03%. `O=C(O)COc1ccccc1Cc1ccccc1`: the inhibition was -9.69%. As to `O=C(COc1ccc(F)cc1)N1c2ccccc2CCc2ccccc21`, the inhibition is 6.06%. As for `O=C(CCC1CCCN(c2ncccn2)C1)N1CCN(c2ccccn2)CC1` (stereo not drawn), the inhibition is 0.77%. Turning to `N#C/C(=C/c1ccncc1)c1nc2ccccc2s1`, the inhibition is 4.82%.

For `N#C/C(=C\c1ccco1)c1nc2ccccc2s1`, the inhibition was 4.85%. Consider `Cc1ccc(OCC(=O)n2nc(C)cc2C)c(C)c1`, for which the inhibition was 10%. Consider `COc1ccc(N2C(=O)CC(N3CCC(c4nc5ccccc5[nH]4)CC3)C2=O)cc1` (stereo not drawn), for which the inhibition was -1.11%. Consider `O=C(CN1C(=O)NC2(CCCCCCC2)C1=O)N1CCc2ccccc2C1`, for which the inhibition is -9.98%. With `CSc1nsc(SCC(=O)Nc2cccc(C(C)=O)c2)n1` the figure was -15.7%; with `COc1ccc2nc(NC(=O)CSc3nnnn3C3CCCCC3)sc2c1`, 0.53%. With `CCn1nnnc1SCC(=O)Nc1nc2ccc(OC)cc2s1` the figure was 1.9%; with `CCOc1ccc2nc(SCC(=O)NC(=O)C(C)C)sc2c1`, 3.81%. Regarding `CSc1nsc(SCC(=O)Nc2nc3ccccc3s2)n1`, the inhibition is 52.1%.

Regarding `O=C(CSc1nc2ccccc2s1)Nc1ccc2c(c1)OCO2`, the inhibition is 76.4%. Take `CSc1nsc(SCC(=O)Nc2nc3ccc(C)cc3s2)n1`: the inhibition was 10.3%. As to `CSc1nsc(SCC(=O)Nc2ccc3c(c2)OCCO3)n1`, the inhibition is -14.4%. On to `O=C1c2ccccc2C(Nc2ccc(S(=O)(=O)N3CCOCC3)cc2)N1Cc1ccco1` (stereo not drawn), for which the inhibition was -2.41%.

With `CC(CC(=O)N1CCN(c2ccc(C(F)(F)F)cn2)CC1)n1ccnc1` (stereo not drawn), the inhibition is 1.81%. The result for `O=C(Cc1ccc(-n2c(=O)c3sccc3n(CC(=O)Nc3ccccc3F)c2=O)cc1)NCc1ccco1` reads -10.9%. `COc1ccc(C(CC(=O)N2CCCC(C)C2)c2c(OC)cc(OC)c3c(-c4ccccc4)cc(=O)oc23)cc1` (stereo not drawn): the inhibition was -5.32%. For `COc1cc(OC)c2c(-c3ccccc3)cc(=O)oc2c1C(CC(=O)N1CCOCC1)c1ccc(N(C)C)cc1` (stereo not drawn), the inhibition was -7.25%. Regarding `COc1cc(C(CCN2CCCC2)c2c(OC)cc(OC)c3c(-c4ccccc4)cc(=O)oc23)cc(OC)c1OC` (stereo not drawn), the inhibition is -3.05%. On to `COc1cc(C(CCN2CCCC(C)C2)c2c(OC)cc(OC)c3c(-c4ccccc4)cc(=O)oc23)cc(OC)c1OC` (stereo not drawn), for which the inhibition was 71%. For `O=C(Cc1c(Cl)cccc1Cl)Nc1cccc(S(=O)(=O)N2CCOCC2)c1`, the inhibition was 9.23%. For the compound `OC(COc1ccc(-c2ccccc2)cc1)CN1CCOCC1` (stereo not drawn), the inhibition is 8.22%. For `CCOc1ccccc1NC(=O)Cn1c(=O)oc2ccccc21`, the inhibition was 6.54%. With `Cc1nn(-c2ccccn2)c2c1C(c1c(F)cccc1Cl)C1=C(N2)c2ccccc2C1=O` (stereo not drawn), the inhibition was 8.57%. As to `Cc1nn(-c2ccccn2)c2c1C(c1ccccc1Cl)C1=C(N2)c2ccccc2C1=O` (stereo not drawn), the inhibition was 5.6%. The result for `Cc1cc(C)c(C#N)c(Oc2ccc(O)cc2)n1` reads 8.87%; that for `O=C1C=C(c2cccs2)CC(c2cccs2)C1n1cnc([N+](=O)[O-])c1` (stereo not drawn), 8.22%; that for `CC(=O)C1C(=O)C=C(c2cccs2)CC1c1ccccc1` (stereo not drawn), 2.98%. Consider `Cc1ccc(S(N)(=O)=O)c(C)c1N1CCCC1=O`, for which the inhibition is -3.84%. With `Cc1ccc(-c2noc(CCC(=O)Nc3ccc4c(c3)OCO4)n2)cc1`, the inhibition is 67.5%. The result for `COc1ccc(-c2noc(CCC(=O)NCCCN3CCN(c4ccc(F)cc4)CC3)n2)cc1` reads 8.36%. Consider `Cc1ccc(-c2noc(CCC(=O)NCCCN3CCN(c4ccc(F)cc4)CC3)n2)cc1`, for which the inhibition is -9.54%. Consider `COc1ccc(-c2noc(CCC(=O)Nc3cccc(C)c3)n2)cc1`, for which the inhibition was 78.2%. For `COc1cc(OC)c(NC(=O)CCc2nc(-c3ccc(C)cc3)no2)cc1Cl`, the inhibition is -0.67%. `COc1ccc(CCC(=O)Nc2ccc3c(c2)OCCO3)cc1`: the inhibition was -2.09%. Turning to `COc1ccc(-c2noc(CCC(=O)Nc3cc(OC)ccc3OC)n2)cc1`, the inhibition is 3.07%. `COc1ccc(-c2noc(CCC(=O)Nc3cc(Cl)c(OC)cc3OC)n2)cc1`: the inhibition was 14.3%. As to `CCOc1ccc(-c2nc(N)ncc2Oc2ccc(OC)cc2)c(O)c1`, the inhibition was 1.63%. The result for `CCOc1ccc(CN2CCN(Cc3cccc4c3OCO4)CC2CCO)cc1` (stereo not drawn) reads 5.32%; that for `CC(OC(=O)c1ccc(Cl)c(S(=O)(=O)Nc2ccc(F)cc2)c1)C(=O)NC(N)=O` (stereo not drawn), -1.89%; that for `CCn1c(NN=O)nc2ccccc21`, 3.63%.

For the compound `CC(=O)C1=C(C)NC(=O)NC1c1cccs1` (stereo not drawn), the inhibition is -8.1%. For the compound `COc1cc(/C=C(\C#N)c2ccccn2)ccc1OCC(=O)Nc1ccc(Br)cc1`, the inhibition is -1.03%. Regarding `C#CC1(NC(=O)NC(C)(C)C)CCCCC1`, the inhibition is 2.25%. With `COc1ccccc1NC(=O)COC(=O)c1cnc(C)cn1` the figure was 0.5%; with `CCc1cc(C(c2cccc(OC)c2)N2CCOCC2)c(NC(=O)c2ccccc2)s1` (stereo not drawn), 2.32%; with `CCOC(=O)C1(CC/C(C)=N\NC(N)=O)CC(C)(C)OC1=O` (stereo not drawn), -7.16%. As for `Cc1nnc(C)n1/N=C/c1cccc(Oc2ccccc2)c1`, the inhibition is 5.69%. Turning to `COC(=O)c1ccsc1NC(=O)C1=COCCO1`, the inhibition is 2.57%. The result for `O=C(NCc1ccccc1)C(=O)Nc1nc(C23CC4CC(CC(C4)C2)C3)cs1` reads 6.64%. Take `CNc1nc(C23CC4CC(CC(C4)C2)C3)cs1`: the inhibition is 2.54%.

Take `CCn1c(SCC(=O)Nc2ccccc2C(=O)OC)nnc1-c1cccc(C)c1`: the inhibition was -2.01%. In the case of `O=C(Nc1nc2ccccc2n1CCN1CCCCC1)C1CCCCC1`, the inhibition is 4.2%. With `O=C(Nc1nc2ccccc2n1CCN1CCCC1)C1CCCCC1`, the inhibition was -3.71%.

`CCCCn1c(NC(=S)Nc2ccccc2)nc2ccccc21`: the inhibition is 9.5%.

Turning to `CN(C)CCCn1c(NC(=O)C2CCCCC2)nc2ccccc21`, the inhibition is 3.22%. Regarding `O=C(Cc1ccccc1)Nc1cccc(N2CCCC2)c1`, the inhibition is 2.44%.

As for `Cc1nnc(NN)n(N)c1=O`, the inhibition is -3.11%. Turning to `O=C(N/C(=C/C=C\c1ccccc1)C(=O)N1CCOCC1)c1ccc(Br)cc1`, the inhibition was 64.4%. Take `CCCCOc1ccc(C(=O)N/C(=C/C=C/c2ccccc2)C(=O)O)cc1`: the inhibition was -8.39%. With `CCC(=O)Nc1ccc(NC(=S)NC(=O)c2cc3ccccc3o2)cc1` the figure was 15.4%. On to `Cc1ccc(S(=O)(=O)NCC(=O)N(CC(=O)NCC2CCCO2)Cc2ccco2)cc1` (stereo not drawn), for which the inhibition is 11.1%. Turning to `O=[N+]([O-])c1cc(Cl)ccc1N1CCOCC1`, the inhibition was -3.75%. As to `O=C(Nc1ccccc1N1CCOCC1)c1ccc(N2CCOCC2)c([N+](=O)[O-])c1`, the inhibition is 6.98%.

As for `Cc1ccc(OC(=O)c2ccc(N3CCOCC3)c([N+](=O)[O-])c2)cc1`, the inhibition is 54.1%.

Regarding `COc1ccc(C(=O)c2ccc(N3CCOCC3)c([N+](=O)[O-])c2)cc1`, the inhibition is -2.74%. With `O=C(O)c1ccccc1C(=O)c1ccc(N2CCOCC2)c([N+](=O)[O-])c1` the figure was 3.64%; with `O=C(OCC(=O)N1CCOCC1)c1ccc(N2CCOCC2)c([N+](=O)[O-])c1`, -0.57%; with `Cc1sc(NC(=O)CSc2nnc(-c3ccccc3)o2)c(C#N)c1C`, -2.26%. As to `CCOc1ccc(NC(=O)CC2SC(N)=NC2=O)c([N+](=O)[O-])c1` (stereo not drawn), the inhibition is 2.3%.

On to `COC(=O)c1ccc(NC(=O)CN2C(=O)C3C4C=CC(C4)C3C2=O)cc1` (stereo not drawn), for which the inhibition was 1.35%. For the compound `COc1ccc(C(=O)CNc2ccccc2C#N)cc1`, the inhibition is 3.5%.

As for `Cc1ccc(NC(=O)COC(=O)CCC(=O)c2cccs2)cc1`, the inhibition was -6.9%. On to `COc1ccc(C(=O)CNc2ccccc2CO)cc1`, for which the inhibition is -0.7%. In the case of `CCCOc1ccc(C(=O)CCNc2ccc(C)c(Cl)c2)cc1`, the inhibition is 69.1%. With `Cc1ccc(NC(=O)CCC(=O)c2cccs2)cc1` the figure was 1.21%.

For the compound `O=C(CCNc1cc(Cl)cc(Cl)c1)c1cccs1`, the inhibition is 74.2%.

As to `Cc1ccc(NCCC(=O)c2cccs2)cc1C`, the inhibition is 74.8%.

For the compound `COc1ccc(C(=O)CCNc2cccc(Cl)c2)cc1`, the inhibition is 10.7%.
